Screening results from PubChem.
TSHR agonist: TSH receptor (human) agonism | P16473 | HEK293-CNG-TSHR cells (CNG channel as cAMP sensor), membrane potential dye, cAMP | Potency, µM (top dose mostly 57.1 µM), for the others: at the top dose activation, most hits filed as activators | 0.48% of 73,000 active; active = well fitted activation curve with a large enough effect in the main read-out, with a control signal flat, not every such curve was filed as active; inconclusive = small, poorly fitted or top-dose-only effect, or a change in a side signal; inactive = no such curve, though single readings can be large or run the other way; % of control where 0% means no effect;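 note: the control signal comes from parental cells without the receptor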
Target sequence (P16473 whole entry, looked up): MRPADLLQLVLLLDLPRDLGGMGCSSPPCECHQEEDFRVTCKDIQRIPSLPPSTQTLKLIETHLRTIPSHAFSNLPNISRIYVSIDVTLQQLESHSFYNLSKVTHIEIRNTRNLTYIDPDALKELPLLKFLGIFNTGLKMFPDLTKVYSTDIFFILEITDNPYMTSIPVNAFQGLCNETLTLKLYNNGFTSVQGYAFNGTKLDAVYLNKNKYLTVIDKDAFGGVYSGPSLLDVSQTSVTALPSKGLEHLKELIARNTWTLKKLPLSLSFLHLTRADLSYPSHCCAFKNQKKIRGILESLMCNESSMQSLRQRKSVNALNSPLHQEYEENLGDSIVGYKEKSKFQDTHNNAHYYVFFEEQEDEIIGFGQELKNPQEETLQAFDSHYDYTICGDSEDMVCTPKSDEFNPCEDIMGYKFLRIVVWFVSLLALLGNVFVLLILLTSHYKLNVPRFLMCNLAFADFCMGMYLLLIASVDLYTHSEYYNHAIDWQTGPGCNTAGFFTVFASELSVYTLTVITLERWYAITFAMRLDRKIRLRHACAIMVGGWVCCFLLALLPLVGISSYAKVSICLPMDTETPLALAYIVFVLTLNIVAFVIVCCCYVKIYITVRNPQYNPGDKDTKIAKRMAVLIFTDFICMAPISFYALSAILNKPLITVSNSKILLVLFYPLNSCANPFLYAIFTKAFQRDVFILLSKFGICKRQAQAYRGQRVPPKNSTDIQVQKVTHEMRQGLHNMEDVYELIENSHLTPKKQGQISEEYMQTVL
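HEK 293 cells stably expressing TSHR and a modified CNG channel, with CNG-only parental cells as counterscreen, were preloaded 60 min at room temperature with membrane potential dye containing 100 uM RO 20-1724. Compound exposure was 30 min, and depolarization was read as fluorescence at 590 nm.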
GBA activity: human lysosomal glucosylceramidase modulation. purified enzyme, resorufin glucoside fluorescence (screen aimed at inhibitors), 20 min. Potency, µM. 1.1% of 48,000 active. AID 360; in the data active = potency below about 15 µM; inconclusive = mostly about 16 µM to 33 µM;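 note: the screen sought inhibitors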
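Compounds titrated against 0.2 nM normal enzyme, 30 uM resorufin beta-D-glucopyranoside substrate, citrate/phosphate buffer with taurocholate and tween-20, pH 5.9. Reaction ran 20 min at room temperature; fluorescence (Ex 548/Em 600) gave AC50.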
Bst PK mod: pyruvate kinase (B. stearothermophilus) modulation | Potency, µM | purified pyruvate kinase, luminescence ATP production; ribose 5-phosphate activator present at AC10 | 1.2% of 51,000 active; in the data active = potency below about 11 µM; inconclusive = mostly about 12 µM to 25 µM;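 the screen sought inhibitors and activators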;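 note: scaled between full activation by ribose 5 phosphate and full inhibition by luteolin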
HEK293 cAMP cs: counter-screen for TSHR agonists: cAMP increase in parental HEK293 | parental HEK293 CNG cAMP sensor, membrane potential fluorescence | Potency, µM (titrated, usually from 57.1 µM), without a hit: at the highest dose activation, actives largely listed as activators | 2.5% of 73,000 active | AID 938; note: % of control where 0% means no effect; nearly all actives have a fitted effect of over 55% in size
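Parental HEK 293 cells stably expressing a cAMP-gated CNG channel were loaded with membrane potential dye containing 100 uM RO 20-1724 for 60 min. Compound added for 30 min; depolarization read as fluorescence intensity at 590 nm.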
Luciferase inh: inhibitors of firefly luciferase. P08659. purified firefly luciferase, luminescence, 8 min. Potency, µM (titrated, usually from 57.1 µM), for inactives: at the top dose activity change, negative = inhibition, hits mostly inhibitors. 2.2% of 72,000 active. AID 411; note: % is set by controls: 0 for no effect and ±100 for the full control effect; nearly all actives have a fitted effect of over 40% in size
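Compounds were tested as concentration series (qHTS) against purified P. pyralis luciferase with luciferin and 10 uM ATP in 50 mM imidazole pH 7.2, 50 mM KCl, 7 mM MgCl2, 0.01% Tween 20, 0.05% BSA. Luminescence was read after 8 min at ambient temperature.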
ERK AVP block: inhibitors of vasopressin-stimulated ERK signaling pathway. HEK293-V1b, vasopressin-stimulated pERK AlphaScreen. Potency, µM (top dose mostly 57.5 µM), for the others: at the top dose activity, negative = inhibition, hits mostly inhibitors. 0.99% of 72,000 active; note: % is set by controls: 0 for no effect and ±100 for the full control effect; nearly all actives have a fitted effect of over 55% in size
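HEK293 cells stably expressing V1b receptor, seeded overnight in 1% FBS, were treated with compounds for 30 min at 37C, then stimulated 5 min with 25 nM vasopressin; phospho-ERK read by AlphaScreen SureFire after lysis.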
Starred values were filed as active, the others as inactive; i = inactive; ? = inconclusive; nt = no result shown; [ ] = remark or other dose. An excerpt weighted towards active compounds, which were near 6.1% of everything screened. Unless noted, calls come from the whole dose curve; as a rule, active = well fitted curve in the direction sought with a large enough effect; inconclusive = small, poorly fitted or top-dose-only effect, or another doubt; inactive = no such curve, though single readings can be large; an effect the other way counts as inactive or inconclusive. Potency is the fitted concentration of half-maximal effect.

SMILES	TSHR agonist	GBA activity	Bst PK mod	HEK293 cAMP cs	Luciferase inh	ERK AVP block
O=C(Nc1ccc2nc(-c3ccc(Br)o3)[nH]c2c1)c1ccco1	1.7%	nt	10.3*	18.9%	10µM*	-26.2%
COc1ccc(NS(=O)(=O)c2cc(C)ccc2C)cc1	-1.4%	nt	>11.4	11.1%	-0.6%	-9.6%
COc1ccccc1-c1nc(-c2cccc(C)c2)no1	-4.7%	>76.9	9.44*	17.5%	12.6µM*	14.6%
Cc1c(-c2nc(N)nc(Nc3ccccc3)n2)oc2ccccc12	nt	i	?	7.8%	25.1µM*	-8.4%
O=C1CC(c2cccc(Cl)c2)Cc2nc(N3CCN(c4ccccc4)CC3)ncc21 (stereo not given)	?	>76.9	>57	?	2.0%	-10.2%
COc1ccccc1CNc1ncnc2nc[nH]c12	?	nt	nt	?	0.9%	nt
COc1ccc(-c2cc([C@H](O)[C@@H]3CCCCN3)c3ccccc3n2)cc1	5.8%[11.4 µM]	nt	nt	1.5%[11.4 µM]	-6.3%[11.4 µM]	35.1%[11.5 µM]
CCCCN1CSC(=S)N(Cc2ccccc2)C1	-1.0%[11.4 µM]	nt	nt	5.3%[11.4 µM]	1.8%[11.4 µM]	-10.5%[11.5 µM]
CN(C)c1ccc(-c2cncnc2NCCc2cnc[nH]2)cc1	6.0%	nt	nt	-7.4%	-0.7%[2.29 µM]	-26.8%
Cc1cc2n(n1)C(c1ccc(N(C)C)cc1)Nc1ccccc1-2 (stereo not given)	-3.2%	>76.9	?	-16.2%	25.1µM*	-13.5%
O=S(=O)(c1ccccc1)N1CCC[C@@]2(CCN(c3ncccn3)C2)C1	7.2%	nt	nt	15.3%	1.2%[11.4 µM]	-17.2%
COc1ccc2nc3c(nc2c1)C(=O)c1ccccc1-3	2.0%	nt	nt	-4.7%	nt	nt
NC1=NC(=Nc2ccccc2)c2ccccc21	-4.5%	10.1*	>57	-7.6%	-2.7%	-23.9%
O=C(CSc1nnnn1Cc1ccccc1)Nc1ccc2c(c1)OCCO2	3.16µM*	>76.9	>57	4.4%	-3.6%	-19.8%
CCC1CCCCN1C(=O)CSc1nc2c([nH]c3ccccc32)c(=O)n1C (stereo not given)	?	?	>57	31.6µM*	-0.2%	-7.6%
COCCN(CCOC)S(=O)(=O)c1ccc(C(=O)Nc2nc(-c3ccncc3)cs2)cc1	nt	>76.9	>57	3.8%	0.1%	25.1µM*
CC(C)C[C@H](NC(=O)[C@@H](O)[C@@H](N)Cc1ccccc1)C(=O)O	?	nt	nt	?	0.3%	1.4%
CCN(C1CCCCC1)S(=O)(=O)c1cn(C)c(=O)n(C)c1=O	?	nt	nt	3.16µM*	-5.1%	nt
COc1c2c(nc3ccccc13)O[C@H]([C@@](C)(O)CO)C2	1.5%[25.6 µM]	nt	nt	1.2%[25.6 µM]	1.3%[25.5 µM]	2.2%[25.7 µM]
CCCC(c1nnnn1C1CCCC1)N1CCN(c2ccccc2F)CC1 (stereo not given)	?	>76.9	>57	5.01µM*	1.3%	16.8%
c1ncc(-c2ccoc2)c(NC2CC2)n1	?	nt	nt	3.98µM*	-0.5%[2.29 µM]	-1.2%
NC(=O)CSc1nc(N)c2c3c(sc2n1)CCCCC3	nt	nt	10.8*	nt	12.6µM*	nt
COc1ccc(C(CNC(=O)COc2ccccc2C#N)N2CCOCC2)cc1 (stereo not given)	3.3%	>76.9	>57	19.5%	0.8%	-12.5%
COc1ccc(CNc2nc(-c3ccc(N(C)C)cc3)nc3ccccc23)c(OC)c1	-20.0%	nt	nt	-21.1%	-3.7%[2.29 µM]	-13.5%
C=CCn1c(SCC(=O)N2CCOCC2)nc2scc(-c3ccco3)c2c1=O	8.0%	>76.9	>57	2.8%	-0.2%	31.6µM*
SMILES	TSHR agonist	GBA activity	Bst PK mod	HEK293 cAMP cs	Luciferase inh	ERK AVP block
Cc1ccccc1-c1nccc(NCc2cccs2)n1	?	nt	nt	?	-0.7%[2.29 µM]	-9.7%
CO[C@H]1COC(=O)C/C=C\[C@H](C)[C@@H](OC)COC(=O)[C@H](C)COC(=O)C/C=C\[C@@H]1C	-8.5%[11.4 µM]	nt	nt	-1.3%[11.4 µM]	-0.8%[11.4 µM]	-5.3%[11.5 µM]
O=C1c2cccc(O)c2C(=O)c2c(O)cccc21	?	nt	nt	-24.2%	nt	?
CC(C)(C)c1ccc(C(=O)/C=C2\NC(=O)CS2)cc1	2.7%	nt	3.3*	-12.6%	2.51µM*	?
O=C(O)[C@@H](Cc1c[nH]c2ccccc12)C(=O)NO	0.8%[11.4 µM]	nt	nt	-3.1%[11.4 µM]	2.2%[11.4 µM]	5.5%[11.5 µM]
CC=C(Cl)Cl	?	nt	nt	?	nt	6.1%
COCCNC(=O)c1ccc(NS(=O)(=O)c2cc(C)ccc2C)cc1	0.0%	7.13*	i	1.0%	-2.0%	-16.6%
Cc1cccc(OCc2nnc(SCC(=O)c3ccccc3)o2)c1	?	>76.9	>57	3.98µM*	-1.6%	-6.9%
O=C(Cn1cnc2c(cnn2-c2ccccc2)c1=O)OCc1ccccc1	?	>76.9	>57	?	-27.4%	?
Cc1cnc(CNc2ncnc3ccc(-c4ccccc4Cl)cc23)cn1	?	nt	nt	?	-1.1%[2.29 µM]	20µM*
CC(C)OC(=O)CSc1nc2cccnc2n1C1CCCCC1	?	>76.9	>57	15.8µM*	1.9%	19.6%
COc1ccccc1N1C(=O)c2ccccc2NC1c1ccncc1 (stereo not given)	22.6%	>76.9	>57	15.1%	-1.0%	-25.3%
O=C1[C@H]2[C@H]3[C@H](O)[C@H](O)C/C(=N/OCc4ccccc4)[C@@H]3CC[C@@H]2C(=O)N1c1cccc(Oc2ccccc2)c1	?	nt	nt	?	0.1%[11.4 µM]	5.4%[11.5 µM]
O=C(O)c1ccccc1NCn1c(=S)sc2ccccc21	2.9%[11.4 µM]	nt	nt	-3.7%[11.4 µM]	5.1%[11.4 µM]	-1.3%[11.5 µM]
CC(C)C[C@@H](N)C(=O)Nc1ccc2ccccc2c1	0.9%[11.4 µM]	nt	nt	-1.7%[11.4 µM]	0.1%[11.4 µM]	-6.1%[11.5 µM]
CN1C(=O)CSc2ccc(NC(=O)N3CCc4ccccc43)cc21	0.4%	>76.9	8.22*	-3.1%	12.6µM*	2.2%
CO[C@@H]1COC(=O)[C@H](CCSC)NC(=O)C/C=C\[C@@H](C)COC(=O)[C@@H]2CCCN2C(=O)C/C=C\[C@H]1C	-6.9%[11.4 µM]	nt	nt	-1.6%[11.4 µM]	3.0%[11.4 µM]	16.7%[11.5 µM]
O=C(NCCO)c1ccc(Cc2nc3ccccc3[nH]2)cc1	-6.5%	nt	nt	-5.3%	nt	nt
O=C1c2ccc(O)c(O)c2C(=O)c2c(O)ccc(O)c21	nt	nt	nt	nt	nt	3.16µM*
Cc1ccc(Cn2cccc(NC(=O)c3ccco3)c2=O)cc1	?	>76.9	nt	15.8µM*	-7.4%	10.8%
COc1ccc(-c2nnc(-c3cccs3)o2)cc1OC	6.5%	nt	nt	10.3%	12.6µM*	?
